In the supplement of paper PMC11732987, “Enantioselective OTUD7B fragment discovery through chemoproteomics screening and high-throughput optimisation” (Communications Chemistry, 2025):

Assays:
Test in all cases: log2 ratio of Biotin-Ahx-Ub-VS probe labelling (fragment/DMSO); higher = less target engagement (more negative = stronger competition), active = hit call of the paper (q ≤ 0.05, log2 ratio ≤ -1)
Conditions in all cases: compound concentration: 200 uM; treatment time: 3 h
[1] = molecular target: T1, USP19 (UniProt O94966)
T1 sequence (whole entry): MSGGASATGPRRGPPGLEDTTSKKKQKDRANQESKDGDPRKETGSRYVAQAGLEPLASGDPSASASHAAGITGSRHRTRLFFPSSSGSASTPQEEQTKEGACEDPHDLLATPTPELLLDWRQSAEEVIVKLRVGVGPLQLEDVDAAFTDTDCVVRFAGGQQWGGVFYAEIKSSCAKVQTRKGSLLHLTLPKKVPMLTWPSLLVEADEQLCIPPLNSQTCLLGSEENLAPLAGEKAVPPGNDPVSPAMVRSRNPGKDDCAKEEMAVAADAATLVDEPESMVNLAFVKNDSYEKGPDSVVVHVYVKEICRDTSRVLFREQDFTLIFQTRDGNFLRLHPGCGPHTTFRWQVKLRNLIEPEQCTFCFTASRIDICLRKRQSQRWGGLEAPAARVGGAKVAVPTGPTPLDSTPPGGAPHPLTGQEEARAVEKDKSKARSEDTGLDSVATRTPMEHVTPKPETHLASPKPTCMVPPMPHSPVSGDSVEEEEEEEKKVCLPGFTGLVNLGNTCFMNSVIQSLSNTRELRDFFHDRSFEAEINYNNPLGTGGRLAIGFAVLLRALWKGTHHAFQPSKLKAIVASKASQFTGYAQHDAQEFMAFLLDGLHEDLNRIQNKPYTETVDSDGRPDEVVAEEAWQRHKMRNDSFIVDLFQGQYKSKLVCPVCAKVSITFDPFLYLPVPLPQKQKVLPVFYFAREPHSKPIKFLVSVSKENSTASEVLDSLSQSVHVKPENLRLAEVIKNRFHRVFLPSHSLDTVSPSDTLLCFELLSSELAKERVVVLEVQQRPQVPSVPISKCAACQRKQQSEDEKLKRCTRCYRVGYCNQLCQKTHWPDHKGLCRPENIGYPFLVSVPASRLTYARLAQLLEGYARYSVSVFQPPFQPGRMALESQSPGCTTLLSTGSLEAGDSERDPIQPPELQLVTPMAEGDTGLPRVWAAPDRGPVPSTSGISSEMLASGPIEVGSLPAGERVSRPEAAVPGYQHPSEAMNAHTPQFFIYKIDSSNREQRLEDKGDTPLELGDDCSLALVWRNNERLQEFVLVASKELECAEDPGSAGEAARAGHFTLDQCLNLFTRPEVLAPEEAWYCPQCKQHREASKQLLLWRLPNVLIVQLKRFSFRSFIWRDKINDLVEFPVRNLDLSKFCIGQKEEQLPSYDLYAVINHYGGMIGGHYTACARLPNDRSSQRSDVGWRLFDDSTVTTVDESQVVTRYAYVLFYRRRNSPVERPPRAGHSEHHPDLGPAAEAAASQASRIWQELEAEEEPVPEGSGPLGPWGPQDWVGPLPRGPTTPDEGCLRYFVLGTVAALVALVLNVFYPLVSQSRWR
In short: (§1)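 Triplicate samples of HEK293T lysate, 495 µg each, received fragment at 200 µM or vehicle for 3 h, followed by Biotin-Ahx-Ub-VS (0.5 µM final) for 1 h. After NeutrAvidin enrichment of labelled DUBs and LysC/trypsin digestion, peptides were run by diaPASEF LC-MS/MS. The values are average log2 fragment/vehicle ratios from global-median-normalised Spectronaut label-free quantities, tested by unpaired t-test on proteins having ≥2 unique peptides.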

[2] = molecular target: T2, USP22 (UniProt Q9UPT9)
T2 sequence (whole entry): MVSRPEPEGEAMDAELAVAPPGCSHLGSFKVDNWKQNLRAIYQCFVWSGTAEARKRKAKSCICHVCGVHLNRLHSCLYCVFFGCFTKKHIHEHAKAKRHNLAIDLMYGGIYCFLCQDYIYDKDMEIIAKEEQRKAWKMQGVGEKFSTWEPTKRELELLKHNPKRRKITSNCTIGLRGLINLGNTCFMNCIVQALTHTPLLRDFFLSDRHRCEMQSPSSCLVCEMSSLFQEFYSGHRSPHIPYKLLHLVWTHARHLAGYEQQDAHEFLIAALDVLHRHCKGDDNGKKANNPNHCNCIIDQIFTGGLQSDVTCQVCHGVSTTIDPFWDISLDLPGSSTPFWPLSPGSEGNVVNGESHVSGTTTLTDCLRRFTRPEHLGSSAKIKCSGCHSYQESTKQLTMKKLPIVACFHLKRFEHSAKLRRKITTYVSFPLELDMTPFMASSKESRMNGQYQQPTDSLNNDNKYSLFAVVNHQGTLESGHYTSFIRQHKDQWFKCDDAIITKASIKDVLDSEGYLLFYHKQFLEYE
In short: as §1

[3] = molecular target: USP24 (UniProt Q9UPU5)
Chain of USP24 (Q9UPU5 whole entry): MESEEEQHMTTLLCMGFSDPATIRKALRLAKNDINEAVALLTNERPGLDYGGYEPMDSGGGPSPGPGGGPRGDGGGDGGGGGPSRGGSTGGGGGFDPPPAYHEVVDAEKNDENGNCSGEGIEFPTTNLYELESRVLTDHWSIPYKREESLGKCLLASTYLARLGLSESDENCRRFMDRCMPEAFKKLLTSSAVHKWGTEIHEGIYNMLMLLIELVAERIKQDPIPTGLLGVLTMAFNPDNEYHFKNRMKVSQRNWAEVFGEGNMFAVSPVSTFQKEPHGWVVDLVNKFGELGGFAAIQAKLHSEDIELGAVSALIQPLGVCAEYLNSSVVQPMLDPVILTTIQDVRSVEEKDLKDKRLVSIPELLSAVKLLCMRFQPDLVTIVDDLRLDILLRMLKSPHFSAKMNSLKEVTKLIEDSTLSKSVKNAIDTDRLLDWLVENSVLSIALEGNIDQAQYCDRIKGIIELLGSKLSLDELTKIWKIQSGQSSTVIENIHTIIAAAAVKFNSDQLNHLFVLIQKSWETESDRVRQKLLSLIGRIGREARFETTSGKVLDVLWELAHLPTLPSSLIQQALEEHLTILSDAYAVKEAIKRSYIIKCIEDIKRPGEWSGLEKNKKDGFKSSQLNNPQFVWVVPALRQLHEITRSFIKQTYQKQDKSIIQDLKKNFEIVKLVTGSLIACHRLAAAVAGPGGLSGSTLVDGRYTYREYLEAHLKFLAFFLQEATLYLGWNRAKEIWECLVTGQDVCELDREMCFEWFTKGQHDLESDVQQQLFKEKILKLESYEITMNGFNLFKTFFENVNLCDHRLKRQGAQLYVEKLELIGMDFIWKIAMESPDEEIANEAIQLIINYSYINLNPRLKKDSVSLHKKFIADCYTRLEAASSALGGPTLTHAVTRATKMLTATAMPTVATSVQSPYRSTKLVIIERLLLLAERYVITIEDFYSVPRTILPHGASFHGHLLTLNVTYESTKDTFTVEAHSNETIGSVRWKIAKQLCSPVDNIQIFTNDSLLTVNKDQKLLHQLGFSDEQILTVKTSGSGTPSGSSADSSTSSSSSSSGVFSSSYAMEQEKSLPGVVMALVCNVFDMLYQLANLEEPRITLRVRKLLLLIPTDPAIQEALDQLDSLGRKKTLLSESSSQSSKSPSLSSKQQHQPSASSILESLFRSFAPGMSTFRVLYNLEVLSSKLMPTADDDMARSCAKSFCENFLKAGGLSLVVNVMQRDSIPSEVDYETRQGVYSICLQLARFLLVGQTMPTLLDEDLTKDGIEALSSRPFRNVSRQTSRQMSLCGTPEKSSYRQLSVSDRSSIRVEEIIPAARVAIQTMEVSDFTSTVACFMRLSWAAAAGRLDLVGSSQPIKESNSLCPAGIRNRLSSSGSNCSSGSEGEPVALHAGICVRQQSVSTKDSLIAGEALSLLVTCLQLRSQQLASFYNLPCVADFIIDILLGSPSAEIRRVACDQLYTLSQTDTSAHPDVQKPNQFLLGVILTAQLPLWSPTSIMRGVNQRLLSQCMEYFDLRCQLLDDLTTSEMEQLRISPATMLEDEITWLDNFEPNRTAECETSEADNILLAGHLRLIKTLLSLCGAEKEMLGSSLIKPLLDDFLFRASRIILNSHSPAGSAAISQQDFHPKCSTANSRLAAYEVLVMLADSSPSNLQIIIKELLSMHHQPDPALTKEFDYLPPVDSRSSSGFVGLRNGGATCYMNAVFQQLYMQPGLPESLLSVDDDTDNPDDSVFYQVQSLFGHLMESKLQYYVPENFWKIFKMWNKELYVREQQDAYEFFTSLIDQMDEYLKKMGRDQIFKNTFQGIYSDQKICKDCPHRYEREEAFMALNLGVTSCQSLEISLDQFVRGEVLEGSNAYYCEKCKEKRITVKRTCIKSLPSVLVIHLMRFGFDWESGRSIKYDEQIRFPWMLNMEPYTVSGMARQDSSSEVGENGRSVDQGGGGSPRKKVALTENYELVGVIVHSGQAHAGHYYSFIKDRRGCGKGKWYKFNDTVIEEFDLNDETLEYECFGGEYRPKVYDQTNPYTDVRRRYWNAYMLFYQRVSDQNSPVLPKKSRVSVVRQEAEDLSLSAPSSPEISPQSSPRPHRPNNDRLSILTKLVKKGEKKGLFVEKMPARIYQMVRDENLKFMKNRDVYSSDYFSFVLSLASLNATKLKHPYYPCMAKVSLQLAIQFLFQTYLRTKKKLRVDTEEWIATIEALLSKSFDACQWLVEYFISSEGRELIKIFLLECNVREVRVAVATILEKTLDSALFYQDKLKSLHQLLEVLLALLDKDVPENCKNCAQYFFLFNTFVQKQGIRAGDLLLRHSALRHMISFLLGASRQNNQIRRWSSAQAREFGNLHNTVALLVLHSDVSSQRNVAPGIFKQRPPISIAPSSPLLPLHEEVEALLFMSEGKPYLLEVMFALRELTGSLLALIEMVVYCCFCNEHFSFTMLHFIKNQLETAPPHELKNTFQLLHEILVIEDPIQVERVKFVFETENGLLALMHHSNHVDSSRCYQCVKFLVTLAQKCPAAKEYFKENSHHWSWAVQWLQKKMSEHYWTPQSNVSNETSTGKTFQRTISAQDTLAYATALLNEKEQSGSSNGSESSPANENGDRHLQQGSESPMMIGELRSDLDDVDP
In short: as §1

[4] = molecular target: T3, USP25 (UniProt Q9UHP3)
T3 sequence (whole entry): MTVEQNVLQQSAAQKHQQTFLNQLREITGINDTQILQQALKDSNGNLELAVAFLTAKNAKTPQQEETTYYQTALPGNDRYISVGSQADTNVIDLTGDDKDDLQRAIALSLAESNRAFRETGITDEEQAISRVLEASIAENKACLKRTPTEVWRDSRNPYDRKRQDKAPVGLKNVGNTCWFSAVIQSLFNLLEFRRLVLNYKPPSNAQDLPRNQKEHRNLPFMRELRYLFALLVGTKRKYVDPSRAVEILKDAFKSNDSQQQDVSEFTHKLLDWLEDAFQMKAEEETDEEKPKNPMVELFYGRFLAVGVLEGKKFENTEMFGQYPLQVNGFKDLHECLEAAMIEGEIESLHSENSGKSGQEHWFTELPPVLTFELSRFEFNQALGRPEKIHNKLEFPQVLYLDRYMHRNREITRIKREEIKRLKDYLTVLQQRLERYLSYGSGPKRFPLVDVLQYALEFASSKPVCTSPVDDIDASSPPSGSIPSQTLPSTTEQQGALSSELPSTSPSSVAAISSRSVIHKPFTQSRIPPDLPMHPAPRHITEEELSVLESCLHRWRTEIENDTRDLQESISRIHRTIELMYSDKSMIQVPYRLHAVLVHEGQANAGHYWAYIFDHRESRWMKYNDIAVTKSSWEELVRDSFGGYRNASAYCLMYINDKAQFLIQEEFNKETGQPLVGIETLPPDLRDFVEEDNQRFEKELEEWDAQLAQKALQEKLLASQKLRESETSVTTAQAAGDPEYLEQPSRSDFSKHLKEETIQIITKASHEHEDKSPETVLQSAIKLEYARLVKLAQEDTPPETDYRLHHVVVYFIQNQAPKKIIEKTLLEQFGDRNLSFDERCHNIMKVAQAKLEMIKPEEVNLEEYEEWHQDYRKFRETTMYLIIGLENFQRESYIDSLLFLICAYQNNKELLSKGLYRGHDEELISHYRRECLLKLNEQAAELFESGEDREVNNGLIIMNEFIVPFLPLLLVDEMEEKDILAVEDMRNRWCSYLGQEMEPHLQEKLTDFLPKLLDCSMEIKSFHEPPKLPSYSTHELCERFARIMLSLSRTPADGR
In short: as §1

[5] = molecular target: T4, USP28 (UniProt Q96RU2)
T4 sequence (whole entry): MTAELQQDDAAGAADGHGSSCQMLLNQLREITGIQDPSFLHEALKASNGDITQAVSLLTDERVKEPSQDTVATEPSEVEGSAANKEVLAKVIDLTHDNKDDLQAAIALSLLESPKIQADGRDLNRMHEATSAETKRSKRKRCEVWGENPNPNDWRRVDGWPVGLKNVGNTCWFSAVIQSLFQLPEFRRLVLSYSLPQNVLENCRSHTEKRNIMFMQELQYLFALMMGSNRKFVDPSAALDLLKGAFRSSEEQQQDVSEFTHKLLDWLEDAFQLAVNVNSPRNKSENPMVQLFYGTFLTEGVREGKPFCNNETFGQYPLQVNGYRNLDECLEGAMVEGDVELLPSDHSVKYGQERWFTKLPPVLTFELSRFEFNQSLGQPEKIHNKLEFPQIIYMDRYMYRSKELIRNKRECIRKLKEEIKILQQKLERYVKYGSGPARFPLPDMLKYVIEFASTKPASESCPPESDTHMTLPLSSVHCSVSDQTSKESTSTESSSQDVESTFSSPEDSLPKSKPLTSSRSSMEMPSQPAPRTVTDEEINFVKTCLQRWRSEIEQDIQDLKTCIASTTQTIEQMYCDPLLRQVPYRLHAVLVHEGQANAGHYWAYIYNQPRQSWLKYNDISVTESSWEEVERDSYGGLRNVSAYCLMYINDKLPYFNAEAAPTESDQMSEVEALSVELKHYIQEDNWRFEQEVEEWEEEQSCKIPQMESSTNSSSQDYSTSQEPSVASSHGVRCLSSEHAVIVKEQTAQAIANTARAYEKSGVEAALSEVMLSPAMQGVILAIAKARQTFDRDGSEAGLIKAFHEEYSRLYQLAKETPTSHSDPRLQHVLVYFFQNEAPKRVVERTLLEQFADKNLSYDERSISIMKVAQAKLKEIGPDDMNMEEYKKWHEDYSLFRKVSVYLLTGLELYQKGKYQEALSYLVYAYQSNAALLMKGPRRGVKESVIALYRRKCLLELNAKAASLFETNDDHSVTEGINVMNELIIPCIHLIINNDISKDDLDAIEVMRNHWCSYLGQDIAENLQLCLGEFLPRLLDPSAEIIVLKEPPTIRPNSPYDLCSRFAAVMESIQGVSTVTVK
In short: as §1

Measured: log2 ratio of Biotin-Ahx-Ub-VS probe labelling

O=C(CCl)NC1CCN(C(=O)C2CCCCC2)CC1
inactive: [1] 0.0532 | [2] 0.324 | [3] -0.169 | [4] -0.158 | [5] -0.257
